Among all 33,000 compounds or so, about 95 (0.3%) were called active.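 How the source made its calls: active means inhibition above 40% in the primary screen; inactive means the rest.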 The entries come from a sample that favours actives as a whole.
Target: Coagulation factor XI (Homo sapiens) (UniProt P03951)
Experiment: human FXIa protease inhibitors, primary screen, biochemical, single compound per well (AID 687);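 further: 0% = enzyme without compound and 100% = blank wells lacking enzyme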
Settings: purified human FXIa, fluorogenic AMC substrate cleavage; at 10 µM; active compounds read high

Coagulation factor XI (Homo sapiens), sequence (P03951 19-387 limits assumed): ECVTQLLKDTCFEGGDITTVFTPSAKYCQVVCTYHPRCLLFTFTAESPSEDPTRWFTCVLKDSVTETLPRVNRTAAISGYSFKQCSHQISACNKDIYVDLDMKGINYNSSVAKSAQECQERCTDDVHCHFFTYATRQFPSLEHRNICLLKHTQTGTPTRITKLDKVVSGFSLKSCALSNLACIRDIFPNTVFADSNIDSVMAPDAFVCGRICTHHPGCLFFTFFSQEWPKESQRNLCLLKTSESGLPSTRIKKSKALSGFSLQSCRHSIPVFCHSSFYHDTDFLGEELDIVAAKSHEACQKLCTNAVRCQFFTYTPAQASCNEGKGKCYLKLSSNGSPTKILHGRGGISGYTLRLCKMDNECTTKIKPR
Coagulation factor XI (Homo sapiens), sequence (P03951 388-625 limits assumed): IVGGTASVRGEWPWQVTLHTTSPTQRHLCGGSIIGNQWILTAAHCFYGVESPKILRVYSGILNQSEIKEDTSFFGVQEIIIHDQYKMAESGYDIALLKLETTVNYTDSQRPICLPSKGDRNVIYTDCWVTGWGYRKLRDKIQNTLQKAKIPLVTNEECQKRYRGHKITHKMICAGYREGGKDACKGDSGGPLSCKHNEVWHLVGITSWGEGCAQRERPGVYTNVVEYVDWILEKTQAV

inhibition, active:
CCOC(=O)c1c(C)nc2c(c1C)c(=O)oc1ccccc12 43.4%

inhibition, inactive:
O=C(c1ccc(CN2CCOCC2)cc1)N1CCN(c2ccccc2F)CC1 3.59%
COC(=O)c1cccc(-n2[nH]nnc2=S)c1 8.73%
COC(=O)C1CCN(CC(N)=O)CC1 -11.2%
CCCC(=O)C1CCN(Cc2ccccc2)CC1 9.51%
c1ccc2[nH]c(NCCN3CCOCC3)nc2c1 -1.88%
CC1CC(C)CN(C(=O)CSc2nnc(CSc3ncccn3)n2C)C1 (stereo not drawn) -0.18%
COc1ccc(-n2nc3c(c2NC(=O)Cc2cccc(C)c2)CS(=O)C3)cc1 (stereo not drawn) 4.35%
O=C(CC1NCCNC1=O)Nc1ccc(Oc2ccccc2)cc1 (stereo not drawn) 0%
COc1ccc(N/N=C2/CCCCC2=O)cc1 19.4%
COc1ccc(O)c(C(=O)c2cnc3onc(C(C)C)c3c2)c1 -2.11%
Cc1ccc(C(=O)N2CCN(C3CCCCC3)CC2)s1 -2.79%
O=C(CN1CCCCCC1)N1c2ccccc2Sc2ccc(C(F)(F)F)cc21 2.04%
Cc1ccc(S(=O)(=O)c2c(COC(=O)c3cccc(Cl)c3)c(-c3ccccc3)nn2C)cc1 6.1%
CCCNC(=O)NCc1ccc(N2CCCC2=O)cc1 -4.89%
CCOc1ccccc1NC(=O)Nc1cc(OC)ccc1OC -0.13%
CCOc1ccc(C(=O)Nc2ccncc2)cc1 -1.05%
CN(C)CCNC(=O)C(C(=O)c1ccccc1)n1ccccc1=O (stereo not drawn) -0.81%
CCc1nc(N2CCN(c3nc(C)cc(C)n3)CC2)c2oc3ccccc3c2n1 -4.81%
CC1CCCCC1NC(=O)C1CCCN1S(=O)(=O)c1cccc2nsnc12 (stereo not drawn) 7.4%
O=C(CCN1C(=O)c2ccccc2C1=O)Nc1cccc(F)c1 21.9%
Nc1nc(SCc2ccccc2Cl)n[nH]1 -1.35%
O=C(COc1ccc(Cl)cc1)NCCSc1ccccc1 6.47%
Cc1ccc(-c2noc(CSc3nnc(-c4ccncc4)n3-c3ccc(F)cc3)n2)cc1 4.76%
CC(=O)Nc1ccccc1OC(=O)N1CCOCC1 -4.74%
COC(=O)C(C(=O)Nc1cccc(C)n1)C1CCCCCC1 (stereo not drawn) -11.6%
O=C(NCCOc1ccccc1)c1ccccc1 -5.53%
CC(C)C(=O)NC(NC(=S)NC1CCS(=O)(=O)C1)C(Cl)(Cl)Cl (stereo not drawn) 0.31%
Cc1cc(C)nc(N2C(=O)CC(Cc3ccccc3)C2=O)n1 (stereo not drawn) -0.09%
CC(C)(C)c1cc(=O)n2c(nc3ccccc32)[nH]1 2.42%
COc1ccc(-n2cnc3cc(NCc4ccco4)ccc32)cc1 4.4%
CC(C)(C)Oc1ncc(Br)c(OC(C)(C)C)n1 -4.12%
CC(=O)OC(C(=O)NCCc1ccccc1)c1cccnc1 (stereo not drawn) 4.94%
COC(=O)C1=C(C)Nc2ncnn2C1c1cccnc1 (stereo not drawn) -8.85%
CCC(=O)N(Cc1ccccc1)c1ccccn1 -8.8%
Cc1ccc(CNC(=O)CCNS(=O)(=O)c2cccc3nonc23)cc1 -10.4%
COc1ccc(NC(=S)N2N=CCC2c2ccccc2)cc1 (stereo not drawn) 0.63%
CCOc1ccc(C(=O)NCCCN2CCCC2=O)cc1 -9.62%
O=c1c2ccccc2nc2n1C1(CCCCC1)Cc1ccccc1-2 -5.48%
Cc1ccc(C2(C(F)(F)F)N=C3Sc4cc(C)cc(C)c4N3C(=O)N2)cc1 (stereo not drawn) -3.09%
COc1ccc(CCN(C)CCN2C(=O)c3ccccc3C2=O)cc1OC -0.63%
COc1ccc(-c2nnc(SCC(=O)c3ccc4c(c3)OCCO4)o2)cc1 -2.7%
CSc1nc(C)cc(SC(C(C)=O)C(=O)Nc2ccccc2)n1 (stereo not drawn) 0.47%
CCCCN1C(=O)CC(N2CCOCC2)C1=O (stereo not drawn) 4.69%
Cc1cc(C(F)(F)F)n2ncc(-c3ccccc3)c2n1 -2.08%
COc1ccccc1Nc1nc(N)nc(CN(C)C2CCCCC2)n1 -1.79%
O=C(O)c1cc2ccccc2c(=O)s1 3.97%
CCOC(=O)C1=C(CSc2nccn2C)NC(=O)NC1c1ccc(OC)cc1 (stereo not drawn) -6.24%
O=C(NCc1ccc2c(c1)OCO2)C12CC3CC(CC(C3)C1)C2 -3.87%
COc1ccc2oc(=O)c(C(=O)N3CCCc4ccccc43)cc2c1 2.52%
Cc1ccc(S(=O)(=O)N2CCN(Cc3cccc(C)c3O)CC2)cc1 -1.32%
C/C(=N\NS(=O)(=O)c1ccc(Br)cc1)c1cccs1 7.3%
COc1cc(S(=O)(=O)N(Cc2cccs2)C2CC2)ccc1-n1cnnn1 6.31%
CCn1c(SCC(=O)Nc2ccc(OC)c(OC)c2)nnc1-c1c[nH]c2ccccc12 7.43%
COc1ccc(N2CCN(C(=O)CCc3nc(-c4ccc(C)cc4)no3)CC2)cc1 8.76%
Cc1cccc(C)c1NC(=O)CCCSc1nnc(-c2ccco2)n1-c1ccccc1 -0.71%
Cc1cccc(N2CCN(S(=O)(=O)c3ccc4[nH]c(=O)c(=O)[nH]c4c3)CC2C)c1 (stereo not drawn) -6.46%
COC(=O)CNS(=O)(=O)c1ccc(OC)cc1 0.19%
O=C(c1ccco1)N1CCN(C(=O)C2CCCN(S(=O)(=O)c3cccc4nsnc34)C2)CC1 (stereo not drawn) -6.85%
COc1ccc(C(=O)CSc2nccc(=O)[nH]2)cc1 4.89%
O=C(CNS(=O)(=O)c1ccc(Br)s1)N1CCN(C(=O)c2ccco2)CC1 -4.45%
CCOC(=O)c1cc2ccccc2nc1C -0.46%
O=C(CCn1c(SCC(=O)c2ccccc2)nc2ccccc2c1=O)NCc1ccc(F)cc1 -1.87%
Cn1nnnc1SCC(=O)N1CCN(C(c2ccccc2)c2ccccc2)CC1 -3.99%
CC(=O)Nc1ccc(S(=O)(=O)N2CCN(C3CCCCCCC3)CC2)cc1 0.06%
O=C(Nc1ccc(S(=O)(=O)N2CCc3ccccc3C2)cc1)c1ccccc1 4.52%
O=C(C(NS(=O)(=O)c1cccc2nsnc12)c1ccccc1)N1CCN(c2ccccc2)CC1 (stereo not drawn) 4.95%
O=C(CCCn1c(SCC(=O)c2ccccc2)nc2ccccc2c1=O)NCC1CCCO1 (stereo not drawn) 7.29%
CCCc1nc2oc3c(OCC)ncnc3c2c2c1COC(C)(C)C2 26%
Cc1cc(=O)oc(C)c1C(=O)N1CCCCC1 32.7%
S=c1nccc(-c2cc(Cl)sc2Cl)[nH]1 3.11%
O=C(CCN1c2ccccc2Sc2ccccc21)Nc1ccccc1 -11.6%
CCN1CC=C2C(C#N)=C(N)C(C#N)(C#N)[C@H](c3ccoc3)[C@H]2C1 1.2%
CCCOc1ccc(C2NC(=O)NC(c3ccccc3)=C2C(C)=O)cc1OCC (stereo not drawn) -6.35%
CCOCc1nnc(NC(=O)CSc2ccc(C)cc2)s1 -2.27%
COc1ccc(N2CCN(C(=O)CNC(=O)c3ccc(C(C)(C)C)cc3)CC2)cc1 0.23%
CCNC(=O)N1CCNC(=O)C1CC(=O)Nc1ccc(C(=O)OCC)cc1 (stereo not drawn) -0.73%
Cc1[nH]n(-c2ccc(Cl)cc2)c(=O)c1/C=N/n1c(C)nc2ccccc2c1=O 4.91%
O=C(O)CSCc1ccc(C(=O)O)o1 0.52%
Nn1c(SCC(=O)NC2CCCC2)nnc1-c1ccccc1F -0.95%
CCCCSc1[nH]c(=O)c(C(=O)OCC)cc1C#N -3.65%
CCc1ccc(CNC(=O)CCc2nc(-c3cccs3)no2)cc1 5.18%
COc1cc2c(cc1OC)C(C(C)C)=NC(C)(C)C2 2.2%
Cc1ccc(-c2csc(NC(=O)c3cccs3)n2)cc1 -11.7%
COc1ccc(C(=O)NNC(=O)c2cnccn2)cc1[N+](=O)[O-] -1.41%
CCOC(=O)c1cnc2sccn2c1=O 6.51%
Cc1cc(C)n(-c2nnc(C)n2NC(=O)c2cccc(Cl)c2)n1 -1.74%
CC(C)(C)NC(=O)CN(Cc1cccs1)C(=O)CNS(=O)(=O)c1ccccc1 -7.23%
Cc1ccccc1N1CCN(CCCOc2ccc3c(C)cc(=O)oc3c2)CC1 3.75%
COC(C)(C)[C@]12CC(O)(C(C)C)ON1[C@H]1CCCCC1N2O (stereo partly drawn) 0.57%
O=C(O)CCN=C1CCc2ccccc2N1 5.95%
COC(=O)Nc1ccc(S(=O)(=O)N2CCN(CCN3C(=O)C4C5C=CC(C5)C4C3=O)CC2)cc1 (stereo not drawn) 7.92%
CCOc1ccc(S(=O)(=O)N2CCCCCC2)c2ccccc12 -9.47%
O=C(NCc1ccco1)C1(c2ccc(Cl)cc2)CCCC1 -4.42%
Cc1cc(C)n(C(=O)CCNC(=O)c2ccccc2Cl)n1 -5.37%
Cn1c(N)c(C(=O)COC(=O)C23CC4CC(CC(C4)C2)C3)c(=O)n(C)c1=O 21.8%
N#C/C(=C(\O)CCl)c1nnc2n1CCCCC2 -2.88%
CCOC(=O)c1ccc(COC(=O)c2cc(=O)[nH]c3ccccc23)o1 0.06%
Cc1cc(C(=O)Nc2c(C)nn(Cc3ccccc3)c2C)on1 9.91%
CCOc1cccc(NC(=O)Cn2nc(-c3ccc4c(c3)OCCO4)ccc2=O)c1 -4.23%
CC1CCC2(CC1)NC(=O)N(CC(=O)c1cccn1C)C2=O (stereo not drawn) -10.7%
CCn1c(CC(=O)Nc2ccc(C)cc2)nnc1SCC(=O)Nc1nc(C)cs1 0.06%
O=C(NCc1ccccc1)[C@@H]1CSC2c3ccccc3C(=O)N21 (stereo partly drawn) -6.84%

Source: PubChem BioAssay AID687 (PCMD, 2007)
